# From the supplement of paper PMC13380429
# A number with no mark means an inactive call.
# Tested on: Vero E6 infected with SARS-CoV-2
# Assay: inhibition of SARS-CoV-2 cytopathic effect; higher = more antiviral protection, active = above 15
# Details: 1 nM; 48 h
row,SMILES,inhibition of SARS-CoV-2 cytopathic effect
1,CC(C)=CCC[C@](C)(O[C@@H]1O[C@H](CO)[C@@H](O)[C@H](O)[C@H]1O)[C@H]1CC[C@]2(C)[C@@H]1[C@H](O)C[C@@H]1[C@@]3(C)CC[C@H](O)C(C)(C)[C@@H]3CC[C@]12C [ginsenoside-C-K],3.53%
2,C=C(C)CN1CC[C@]23c4c5ccc(O)c4O[C@H]2c2[nH]c4ccccc4c2C[C@@]3(O)C1C5,1.25%
3,C[C@]1(COc2ccc(N3CCC(Oc4ccc(OC(F)(F)F)cc4)CC3)cc2)Cn2cc([N+](=O)[O-])nc2O1 [delamanid],-0.82%
4,Nc1ncnc2c1c(-c1ccc(Oc3ccccc3)cc1)nn2C1CCCC1,3.63%
5,C1=C2CCCN[C@H]2[C@@H]2C[C@H]1[C@H]1CCCCN1C2 [aloperine],-0.36%
6,COc1cc(NC(=O)c2ccc(-c3ccc(Cl)cc3)o2)cc(OC)c1,1.92%
7,C=C[C@H]1CN2CC[C@H]1C[C@@H]2[C@@H](O)c1ccnc2ccc(OC)cc12 [quinidine],-8.54%
8,CC(=O)N[C@H](Cc1ccc2ccccc2c1)C(=O)N[C@H](Cc1ccc(Cl)cc1)C(=O)N[C@H](Cc1cccnc1)C(=O)N[C@@H](CO)C(=O)N[C@@H](Cc1ccc(O)cc1)C(=O)N[C@H](CCCNC(N)=O)C(=O)N[C@@H](CC(C)C)C(=O)N[C@@H](CCCNC(=N)N)C(=O)N1CCC[C@H]1C(=O)N[C@H](C)C(N)=O [cetrorelix],-4.73%
9,CC(=O)Nc1cccc(-n2c(=O)n(C3CC3)c(=O)c3c(Nc4ccc(I)cc4F)n(C)c(=O)c(C)c32)c1 [trametinib],-1.42%
10,Clc1ccc(-c2nc3sccn3c2/C=N/OCc2ccc(Cl)c(Cl)c2)cc1,-0.5%
11,C[C@H]1CNCCCN1S(=O)(=O)c1cccc2cncc(F)c12 [ripasudil],-0.82%
12,COc1ccc(-n2[nH]c3c4c(ncc3c2=O)CCCCC4)cc1,0.69%
13,N[C@@H]1CONC1=O [cycloserine-(D)],-2.12%
14,C[C@@H](N)c1ccc(C(=O)Nc2ccnc3[nH]ccc23)cc1,0.69%
15,CCn1cc(C(=O)O)c(=O)c2cc(F)c(N3CCNC(C)C3)c(F)c21 (stereo unspecified) [lomefloxacin],0.57%
16,CC(C)CCC[C@@H](C)[C@H]1CC[C@H]2[C@@H]3CC=C4C[C@@H](O)CC[C@]4(C)[C@H]3CC[C@]12C [cholesterol],-1.33%

row,SMILES,inhibition of SARS-CoV-2 cytopathic effect
1,O=C1c2ccccc2C(Cc2ccnc(F)c2)(Cc2ccnc(F)c2)c2ccccc21,0.2%
2,Nc1ccn([C@H]2CC[C@@H](CO)O2)c(=O)n1 [zalcitabine],-0.47%
3,CCCn1c(=O)c2[nH]c(C3CCCC3)nc2n(CCC)c1=O,2.33%
4,C[C@]12CC[C@H](O)C[C@H]1CC[C@@H]1[C@@H]2CC[C@]2(C)[C@@H](c3ccc(=O)oc3)C[C@H]3O[C@]132 [resibufogenin],-0.2%
5,c1ccc(Cn2c(N3CCNCC3)nc3ccccc32)cc1 [lerisetron],1.65%
6,O=C(O)CC/C=C\C[C@@H]1CO[C@H](c2ccccc2Cl)O[C@@H]1c1ccccc1O (racemic),0.52%
7,CCCC(=O)OCOC(=O)C1=C(C)NC(C)=C(C(=O)OC)C1c1cccc(Cl)c1Cl (stereo unspecified) [cleviprex],3.04%
8,Cc1cc(C)nc(NS(=O)(=O)c2ccc(N)cc2)n1 [sulfamethazine],-2.32%
9,CCC(=O)O[C@@H](O[P@@](=O)(CCCCc1ccccc1)CC(=O)N1C[C@H](C2CCCCC2)C[C@H]1C(=O)O)C(C)C [fosinopril],-0.77%
10,Oc1ccc(CC2NCCc3cc(O)c(O)cc32)cc1 (stereo unspecified) [higenamine],1.31%
11,O=C(O)Cn1nnc(-c2cc(N3CCC(Oc4cc(F)ccc4Br)CC3)no2)n1,-0.51%
12,CC(C)C(=O)c1c(C(C)C)nn2ccccc12 [ibudilast],2.15%
13,N[C@H](C(=O)O)[C@H](O)c1ccc(O)c(O)c1 [droxidopa],1.22%
14,Cc1cc(=O)[nH]c(=S)[nH]1 [methylthiouracil],0.85%
15,CCCCN(CCCC)C(=O)CN1C[C@H](c2ccc3c(c2)OCO3)[C@@H](C(=O)O)[C@@H]1c1ccc(OC)cc1 [atrasentan],0.53%
